Measurements: PubChem BioAssay (Tox21)
Inconclusive results are not listed. Active and inactive are the calls of the source. Unless noted, the call rests on the fitted dose curve; in most records, active means well fitted curve in the direction sought with a large enough effect in the repeat runs; inconclusive means weak or mixed curves; inactive means flat fitted curve, though single readings scatter.

Tests used:
[1] = qHTS assay to test for compound auto fluorescence at 535 nm (green) in HEK293 cells (AID 720680)
[2] = qHTS assay to test for compound auto fluorescence at 460 nm (blue) in HEK293 cell free culture (AID 720681)
Procedure, shortened: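 Compounds were added to cell-free DMEM with 10% FBS and fluorescence read directly. The blue channel used 405 nm excitation and 460 nm emission, with triamterene as the reference fluorophore.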

[3] = qHTS assay to test for compound auto fluorescence at 535 nm (green) in HEK293 cell free culture (AID 720682)
Procedure, shortened: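 DMEM + 10% FBS, cell-free; cpd or DMSO pinned in; Ex485/Em535 read; output as fluorescein-equivalent signal.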

[4] = qHTS assay to test for compound auto fluorescence at 590 nm (red) in HEK293 cell free culture (AID 720683)
Procedure, shortened: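 Cell-free wells of DMEM with 10% FBS received compound, and intrinsic fluorescence was read at excitation/emission 540/590 nm. Values expressed as equivalence to Rose Bengal sodium.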

[5] = qHTS assay to test for compound auto fluorescence at 590 nm (red) in HepG2 cell free culture (AID 720684)
Procedure, shortened: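 Auto fluorescence equivalency versus Rose Bengal sodium, red channel Ex/Em 540/590 nm; compounds in cell-free MEM/10% FBS; DMSO vehicle control.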

[6] = qHTS assay to test for compound auto fluorescence at 460 nm (blue) in HepG2 cell free culture (AID 720685)
Procedure, shortened: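 Cell-free plates of MEM plus 10% FBS received 23 nL compound or DMSO vehicle; blue-channel (405/460 nm) intensity scored against triamterene as reference fluorophore.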

[7] = qHTS assay to test for compound auto fluorescence at 535 nm (green) in HepG2 cell free culture (AID 720686)
[8] = qHTS assay to test for compound auto fluorescence at 460 nm (blue) in HepG2 cells (AID 720687)
Procedure, shortened: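 HepG2 cells in MEM with 10% FBS, attached overnight at 37 C, were exposed to compound or DMSO for 1 hr at 37 C, 5% CO2. Blue fluorescence was read at 405/460 nm, with triamterene as reference fluorophore.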

[9] = molecular target: Glucocorticoid receptor (Homo sapiens) (UniProt P04150); test: qHTS assay to identify small molecule agonists of the glucocorticoid receptor (GR) signaling pathway (AID 720691; active means well fitted activation curve with a large enough effect in the signal ratio in the repeat runs, not every such curve was filed as active; the % refers to the signal ratio); settings: GR-bla HeLa, beta-lactamase reporter ratio, 18 h; activation: at 62.4 µM (top of the series) unless noted
Procedure, shortened: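 Agonist-mode qHTS in HeLa cells stably expressing a glucocorticoid-response-element beta-lactamase reporter. Fluorescence intensity read with FRET substrate (2 h, room temperature) after 18 h compound treatment at 37 C.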
On the % scale 0 is the no-effect control and ±100 the full control effect.

Sequence of Glucocorticoid receptor (Homo sapiens) (P04150 whole entry, looked up): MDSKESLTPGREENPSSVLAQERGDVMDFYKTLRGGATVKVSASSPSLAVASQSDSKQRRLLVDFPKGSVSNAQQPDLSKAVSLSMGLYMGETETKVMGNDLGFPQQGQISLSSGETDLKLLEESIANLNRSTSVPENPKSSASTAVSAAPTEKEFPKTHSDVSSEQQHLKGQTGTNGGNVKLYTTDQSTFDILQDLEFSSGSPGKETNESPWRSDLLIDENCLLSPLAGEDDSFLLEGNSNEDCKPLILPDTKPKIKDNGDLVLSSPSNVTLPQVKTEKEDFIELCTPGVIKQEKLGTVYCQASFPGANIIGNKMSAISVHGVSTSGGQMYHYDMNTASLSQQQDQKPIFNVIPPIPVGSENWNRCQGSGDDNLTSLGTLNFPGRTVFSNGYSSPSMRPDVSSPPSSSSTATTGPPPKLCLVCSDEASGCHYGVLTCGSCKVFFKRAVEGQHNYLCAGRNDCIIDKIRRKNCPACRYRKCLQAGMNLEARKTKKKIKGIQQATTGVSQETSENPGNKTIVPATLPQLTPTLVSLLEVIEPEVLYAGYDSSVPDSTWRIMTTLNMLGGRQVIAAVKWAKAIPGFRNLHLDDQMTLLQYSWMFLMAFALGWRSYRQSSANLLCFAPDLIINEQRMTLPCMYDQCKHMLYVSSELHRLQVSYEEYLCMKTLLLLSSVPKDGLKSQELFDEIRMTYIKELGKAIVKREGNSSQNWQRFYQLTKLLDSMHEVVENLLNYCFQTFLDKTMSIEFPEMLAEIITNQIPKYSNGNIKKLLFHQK

CCOC(=O)NCCOc1ccc(Oc2ccccc2)cc1
inactive: outcome [1] | outcome [2] | outcome [3] | Potency [4] | Potency [5] | outcome [6] | Potency [7] | outcome [8]

CC(C)CC(=O)C1C(=O)c2ccccc2C1=O
inactive: outcome [1] | outcome [2] | outcome [3] | Potency [4] | Potency [5] | outcome [6] | Potency [7] | outcome [8] | Potency [9]

CCCCCCc1ccc(-c2ccc(C#N)cc2)cc1
inactive: outcome [1] | outcome [2] | outcome [3] | Potency [4] | Potency [5] | outcome [6] | Potency [7] | outcome [8] | Potency [9]

O=C(O)c1ccco1
inactive: outcome [1] | outcome [2] | outcome [3] | Potency [4] | Potency [5] | outcome [6] | Potency [7] | outcome [8]

COc1cc(Cl)ccc1Oc1ccc(Cl)cc1Cl
inactive: outcome [1] | outcome [2] | outcome [3] | Potency [4] | Potency [5] | outcome [6] | Potency [7] | outcome [8] | Potency [9]

CC/C=C\CCOC(=O)CC
inactive: outcome [1] | outcome [2] | outcome [3] | Potency [4] | Potency [5] | outcome [6] | Potency [7] | outcome [8]

O=C(O)CNCC(=O)O
inactive: fluorescence, % of fluorescein [1] -0.0204% [at 3.72 µM] | fluorescence, % of fluorescent control [2] -0.259% [at 3.72 µM] | activity change [3] -0.144% [at 3.72 µM] | fluorescence, % of fluorescent control [4] -0.223% [at 3.72 µM] | fluorescence, % of Rose Bengal [5] -0.109% [at 3.72 µM] | fluorescence, % of fluorescent control [6] -0.156% [at 3.72 µM] | fluorescence, % of fluorescein control [7] -0.0374% [at 3.72 µM] | fluorescence, % of fluorescent control [8] -0.0767% [at 3.72 µM] | activation [9] -1.96% [at 6.9 µM]

Clc1ccc(Cn2c(CN3CCCC3)nc3ccccc32)cc1
inactive: fluorescence, % of fluorescein [1] 0.026% [at 18.6 µM] | fluorescence, % of fluorescent control [2] -0.0089% [at 18.6 µM] | activity change [3] -0.0526% [at 18.6 µM] | fluorescence, % of fluorescent control [4] 0.147% [at 18.6 µM] | fluorescence, % of Rose Bengal [5] -0.0239% [at 18.6 µM] | fluorescence, % of fluorescent control [6] 0.0634% [at 18.6 µM] | fluorescence, % of fluorescein control [7] -0.0084% [at 18.6 µM] | fluorescence, % of fluorescent control [8] 0.0474% [at 18.6 µM] | Potency [9]

O=C(O)c1ccc(-n2nc(-c3ccccc3O)nc2-c2ccccc2O)cc1
inactive: outcome [1] | outcome [2] | outcome [3] | Potency [4] | Potency [5] | outcome [6] | Potency [7] | outcome [8]

CCCCCC[C@@H](O)C/C=C\CCCCCCCC(=O)OC
inactive: outcome [1] | outcome [2] | outcome [3] | Potency [4] | Potency [5] | outcome [6] | Potency [7] | outcome [8]

CN(C)c1ccc(C(c2ccccc2)c2ccc(N(C)C)cc2)cc1
inactive: outcome [1] | outcome [2] | outcome [3] | Potency [4] | Potency [5] | outcome [6] | Potency [7] | outcome [8]

CN1CCC(N(Cc2cccs2)c2ccccc2)CC1
inactive: outcome [1] | outcome [2] | outcome [3] | Potency [4] | Potency [5] | outcome [6] | Potency [7] | outcome [8] | Potency [9]

NCc1ccccc1Sc1ccccc1CO
inactive: outcome [1] | outcome [2] | outcome [3] | Potency [4] | Potency [5] | outcome [6] | Potency [7] | outcome [8]

CN(C)CCCN1c2ccccc2Sc2ccccc21
inactive: fluorescence, % of fluorescein [1] -0.0365% [at 18.6 µM] | fluorescence, % of fluorescent control [2] -0.0313% [at 18.6 µM] | activity change [3] -0.0157% [at 18.6 µM] | fluorescence, % of fluorescent control [4] 0.0444% [at 18.6 µM] | fluorescence, % of Rose Bengal [5] -0.194% [at 18.6 µM] | fluorescence, % of fluorescent control [6] 0.0019% [at 18.6 µM] | fluorescence, % of fluorescein control [7] 0.134% [at 18.6 µM] | fluorescence, % of fluorescent control [8] -0.0716% [at 18.6 µM]

COc1ccc(C(=O)Nc2nc3ccccc3c(NCc3ccccc3)c2C#N)cc1
inactive: outcome [1] | outcome [2] | outcome [3] | Potency [4] | Potency [5] | outcome [6] | Potency [7] | outcome [8]

CCCCC(CC)CN1C(=O)C2C3C=CC(C3)C2C1=O (centres undefined)
inactive: outcome [1] | outcome [2] | outcome [3] | Potency [4] | Potency [5] | outcome [6] | Potency [7] | outcome [8] | Potency [9]

CCCCC/C=C\C/C=C\CCCCCCCC(=O)NC(C)c1ccccc1 (centres undefined)
inactive: outcome [1] | outcome [2] | outcome [3] | Potency [4] | Potency [5] | outcome [6] | Potency [7] | outcome [8] | Potency [9]

S=C([S-])NCCNC(=S)[S-].[Mn+2]
inactive: outcome [1] | outcome [2] | outcome [3] | Potency [4] | Potency [5] | outcome [6] | Potency [7] | outcome [8] | Potency [9]

C1CCCNCCC1
inactive: outcome [1] | outcome [2] | outcome [3] | Potency [4] | Potency [5] | outcome [6] | Potency [7] | outcome [8]

COc1cccc(N(C)C(=S)Oc2ccc3c(c2)CCCC3)n1
inactive: outcome [1] | outcome [2] | outcome [3] | Potency [4] | Potency [5] | outcome [6] | Potency [7] | outcome [8]
